Source: PubChem BioAssay (Johns Hopkins Ion Channel Center)
KCNQ2 block: rat KCNQ2 potassium channel inhibitors, primary screen, cell-based, CHO-K1, FluxOR thallium flux, B-score; actives 1.1% (n = 310,000); Potassium voltage-gated channel subfamily KQT member 2 (Rattus norvegicus), O88943; B-score at 10 µM; 20 min; hits give low values;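 active = fluorescence ratio B-score at most minus 3 library SDs, with starting brightness B-score within 2 library SDs, cut at about -5.5 in these data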
KCNQ2 enhance: potentiators of rat KCNQ2 potassium channel | B-score at 10 µM | Potassium voltage-gated channel subfamily KQT member 2 (Rattus norvegicus), O88943 | CHO-K1 KCNQ2, FluxOR thallium flux fluorescence; hits give high values | actives 0.54% (n = 310,000);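 active = fluorescence ratio B-score at least 3 SD of library B-scores, with initial fluorescence B-score within 3 of them, cut at about 5.3 in these data; same plate scores as AID 2156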;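 also: B-score of peak minus minimum over baseline fluorescence ratio after K+ and Tl+ stimulus; positive B-score means potentiation of KCNQ2 with more thallium influx and brighter signal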
KCNQ2 block conf: rat KCNQ2 potassium channel inhibitors, confirmation, cell-based, thallium flux | shares compounds with KCNQ2 block | KCNQ2-expressing cells, inhibition; hits give low values | activity change, negative = inhibition, % at 10 µM | actives 57% (n = 1,000) | AID 493025, 2011;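 also: 0% = vehicle wells and values are ratio percent relative to vehicle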
KCNQ1 spec: human KCNQ1 channel inhibition, counter-screen for KCNQ2 inhibitor project, cell-based, FluxOR thallium flux; activity change, negative = inhibition, % at 10 µM; shares compounds with KCNQ2 block; actives 15% (n = 1,000); KCNQ1-expressing cells, FluxOR thallium flux fluorescence; hits give low values;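 active = activity change at least 3 SD of negative controls below their mean in both duplicate wells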;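 also: CHO cells stably transfected with KCNQ1 and depolarized by potassium stimulus; peak minus minimum fluorescence over baseline after thallium addition; 0% = vehicle negative control and -100% = blank without thallium stimulus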
CHO Tl ctr: thallium flux change in parental CHO cells, counter-screen for KCNQ2 inhibitor project; shares compounds with KCNQ2 block; hits give low values; activity change, % at 10 µM; actives 14% (n = 1,000);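 also: 0% = vehicle negative controls with stimulus buffer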
KCNQ2 inh confirm: rat KCNQ2 channel inhibitors, confirmation, cell-based, automated patch clamp, single concentration; shares compounds with KCNQ2 block; KCNQ2-expressing cells, automated patch clamp current; calls only at 10 µM; actives 49% (n = 550); AID 588531, 2011
Kir21 conf inh: mouse Kir2.1 channel blockers, retest, confirmation, cell-based, FluxOR thallium flux, duplicate | shares compounds with KCNQ2 enhance | Kir2.1-expressing cells, FluxOR thallium flux fluorescence; hits give low values | Tl flux remaining, % of negative control (hits give low values), % at 10 µM | actives 41% (n = 2,300);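 active = Primary-screen hit whose thallium flux fell at least 3 control SD below untreated wells in both duplicates, with normal baseline fluorescence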;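 also: 0% = blank wells without stimulus and 100% = stimulated no-compound controls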
HEK293 ctr: alters thallium flux in parental HEK293 cells, Kir2.1 counter-screen. FluxOR thallium flux fluorescence; 0% = unstimulated blank wells. shares compounds with KCNQ2 enhance. FluxOR signal as % of negative control (100 = no effect), % at 10 µM. AID 2105. actives 19% (n = 2,300);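 active = dye signal at least 3 control SD above or below untreated wells in both duplicates, raw fluorescence within 3, either direction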;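 also: percent is based on the flux ratio of peak minus minimum fluorescence over baseline F0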
CHO-K1 Tl ctr: nonspecific thallium flux increase in parental CHO-K1, confirmation, counter-screen for KCNQ2 potentiator project, cell-based, FluxOR thallium flux, duplicate; shares compounds with KCNQ2 enhance; parental CHO-K1 cells, FluxOR thallium flux fluorescence; zero = vehicle mean+3SD, 100% = vehicle-minus-blank window; activity increase over 3SD of controls, % at 10 µM; actives 43% (n = 1,200);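 active = signal rise of at least 3 SD above the untreated control mean, in both duplicate wells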;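 also: counter screen of KCNQ2 potentiator hits so any rise reflects channel-independent effects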
KCNQ1 pot spec: human KCNQ1 channel potentiation off-target, confirmation, selectivity assay for KCNQ2 potentiator project, cell-based, CHO, FluxOR thallium flux. shares compounds with KCNQ2 enhance. CHO KCNQ1 stable, FluxOR thallium flux fluorescence; beyond 3SD, as % of vehicle-control signal. activation over 3SD threshold, % at 10 µM. actives 28% (n = 1,200);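 active = fluorescence ratio rise of at least 3 SD of vehicle wells above their mean, in both replicate wells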;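 also: 0% = vehicle mean plus 3 SD and 100% = vehicle minus unstimulated blank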
KCNQ2 pot conf: rat KCNQ2 channel potentiators, confirmation, cell-based, CHO, FluxOR thallium flux, duplicate; shares compounds with KCNQ2 enhance; CHO-KCNQ2 cells, FluxOR thallium flux fluorescence; potentiation, less the hit threshold, % at 10 µM; actives 68% (n = 1,200);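 active = fluorescence ratio rising 3 SD or more over the vehicle control mean in both replicates, plus primary screen hit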;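 also: peak minus minimum thallium fluorescence divided by baseline after K/Tl stimulus; 0% = vehicle mean plus 3 SD and 100% = vehicle minus unstimulated blank difference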
Kir21 spec: mouse Kir2.1 channel activation off-target, confirmation, selectivity assay for KCNQ2 potentiator project, cell-based, HEK293, FluxOR thallium flux | actives 2% (n = 1,200) | AID 2345, 2010 | HEK293 Kir2.1, FluxOR thallium flux fluorescence | shares compounds with KCNQ2 enhance | activity over 3SD threshold, % at 10 µM;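 active = fluorescence ratio rise of at least 3 SD above the vehicle-control mean, seen in both replicates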;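 also: 0% = vehicle mean plus 3 SD and 100% = vehicle minus no-stimulus blank window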
KCNQ2 W236L MoA: potentiators of retigabine-insensitive KCNQ2 W236L, mechanism study for KCNQ2 potentiator project, cell-based, rat KCNQ2 W236L, CHO, automated patch clamp; automated patch clamp current; current increase over 3SD of negative controls (%), hits give high values, % at 25 µM; actives 10% (n = 940); shares compounds with KCNQ2 enhance;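 active = current increase at least 3 SD of the untreated controls above them in both duplicate recordings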
Target sequence (O88943 whole entry W236L, looked up): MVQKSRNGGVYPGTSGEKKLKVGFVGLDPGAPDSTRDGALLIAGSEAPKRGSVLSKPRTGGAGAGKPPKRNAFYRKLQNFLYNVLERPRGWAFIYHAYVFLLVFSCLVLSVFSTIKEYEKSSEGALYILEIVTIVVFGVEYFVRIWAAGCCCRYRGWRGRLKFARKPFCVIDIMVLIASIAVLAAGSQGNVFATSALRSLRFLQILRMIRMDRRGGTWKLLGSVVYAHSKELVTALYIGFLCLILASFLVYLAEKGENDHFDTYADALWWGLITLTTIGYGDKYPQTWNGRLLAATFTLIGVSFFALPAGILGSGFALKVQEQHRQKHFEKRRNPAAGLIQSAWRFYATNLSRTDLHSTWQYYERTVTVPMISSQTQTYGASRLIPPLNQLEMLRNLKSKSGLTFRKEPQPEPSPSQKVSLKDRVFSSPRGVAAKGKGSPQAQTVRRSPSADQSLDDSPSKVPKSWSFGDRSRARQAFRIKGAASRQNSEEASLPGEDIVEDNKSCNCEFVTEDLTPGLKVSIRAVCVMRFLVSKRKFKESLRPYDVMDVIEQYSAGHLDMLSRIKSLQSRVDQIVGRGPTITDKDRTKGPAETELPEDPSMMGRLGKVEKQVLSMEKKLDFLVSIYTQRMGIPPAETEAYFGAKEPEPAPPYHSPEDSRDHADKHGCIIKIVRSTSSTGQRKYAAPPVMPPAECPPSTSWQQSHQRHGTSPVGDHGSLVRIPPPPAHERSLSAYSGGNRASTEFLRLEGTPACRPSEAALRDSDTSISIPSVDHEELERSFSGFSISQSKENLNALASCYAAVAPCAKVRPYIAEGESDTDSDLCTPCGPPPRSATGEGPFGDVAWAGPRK
Starred values were filed as active, the others as inactive; i = inactive; . = no result shown. Sampled rows, rich in hits. Any-hit rate of the full collection: about 1.6%. Unless noted, no rule for the calls is given here.

SMILES	KCNQ2 block	KCNQ2 enhance	Kir21 conf inh	HEK293 ctr	others
CCCCc1cc(=O)oc2cc(OCC(=O)N3C[C@H]4C[C@@H](C3)c3cccc(=O)n3C4)c(Cl)cc12	i	.	.	.
N#CC(C#N)=NNc1ccc(-n2ccc(C(F)(F)F)n2)cc1	i	4.8	60%*	73%*
CC(=O)O[C@H]1CC[C@@]2(C)[C@H](C1)C(=O)C[C@H]1[C@@H]3CC[C@@H]4[C@@H](CN5C[C@@H](C)CC[C@H]5[C@@]4(C)O)[C@@H]3C[C@@H]12	i	.	.	.
COc1cc(N2C(=O)CC(=O)NC2=O)cc(OC)c1OC	i	0.67	.	.
CN1CCCN(C(=O)COc2ccc(F)cc2F)CC1	i	.	.	.
CC1(C)C[C@H]2C=C(C=O)[C@]3(C=O)C[C@]3(C)[C@H]2C1	-6*	-6	42%*	71%*
Cc1ccc(-c2cc(-c3ccc(C)cc3)[n+](-c3ccccc3)c(-c3ccc(C)cc3)c2)cc1	-13*	-13	12%*	i	KCNQ2 block conf=i;KCNQ1 spec=i;CHO Tl ctr=i
COc1ccc(CNCCc2c(C)[nH]c3ccc(OC(F)(F)F)cc23)c(OC)c1	i	.	i	i
Clc1ccc(OCC#CCN2CCCCCC2)cc1	i	0.22	.	.
COc1ccc(OC)c(C(O)C2CCCCN2)c1 (centres undefined)	i	.	.	.
Cc1cc(C)n(-c2ccc(NN=C(C#N)C#N)cc2)n1	i	.	.	.
COc1cc(C)c(CNCCc2c[nH]c3ccccc23)cc1C	i	.	40%*	i
Cc1ccc2c(c1)N(C(=O)CCC(=O)N1CCC3(CC1)OCCO3)CCO2	i	.	.	.
c1ccc(-c2cc(-c3ccccc3)[n+](-c3ccccc3)c(-c3ccccc3)c2)cc1	-13*	-13	34%*	i	KCNQ2 block conf=i;KCNQ1 spec=i;CHO Tl ctr=i
O=c1cccc2n1CC1CC2CN(Cc2cccc(Cl)c2Cl)C1 (centres undefined)	i	.	38%*	i
Cc1nc2cc([N+](=O)[O-])ccc2c(=O)n1-c1cccc(Br)c1	i	3	.	.
Oc1cccc2nc3ccccc3nc12	i	12*	i	i	CHO-K1 Tl ctr=-14;KCNQ1 pot spec=-6;KCNQ2 pot conf=7.1*;Kir21 spec=-35;KCNQ2 W236L MoA=i
COC(=O)C1=C(c2cccc(OC)c2OC)C[C@@H]2CC[C@H]1N2C(=O)NCc1ccccc1	i	.	.	.
CCS(=O)(=O)NC(C)c1nnc2n1-c1ccc(Br)cc1C(c1ccccc1Cl)=NC2 (centres undefined)	i	0.64	.	.
CCCCCSc1cc(OC)c(CCNC)cc1OC	i	1.4	43%*	i
OC[C@@H](O)CCl	i	1.2	.	.
COc1ccc2c(c1)/C(=C/c1cnc[nH]1)C(=O)N2	i	6.8*	i	i	CHO-K1 Tl ctr=-6;KCNQ1 pot spec=-17;KCNQ2 pot conf=10*;Kir21 spec=-46;KCNQ2 W236L MoA=i
COc1ccn(C)c(=O)c1C#N	i	0.56	.	.
Cc1c(O)ccc(C(=O)CN2CC(C)OC(C)C2)c1O (centres undefined)	i	1.6	.	.
CCCCCCn1c(O)c(/C=N/N2CCCCCC2)c(=O)[nH]c1=O	i	.	.	.
SMILES	KCNQ2 block	KCNQ2 enhance	Kir21 conf inh	HEK293 ctr	others
NC(N)=N/N=C/c1ccc(N(c2ccccc2)c2ccccc2)cc1	i	2.4	i	i
CCc1ccccc1NC(=O)CNC1CCCCC1	i	.	.	.
CN1C(=O)NC(=O)/C(=C\C=C\c2ccccc2[N+](=O)[O-])C1=O	i	.	.	.
CCOc1ccc2oc(C(=O)NN3C(C)CCCC3C)c(C)c2c1 (centres undefined)	i	.	.	.
CCOC(=O)c1cccc(-[n+]2c(-c3ccccc3)cc(-c3ccccc3)cc2-c2ccccc2)c1	-7.3*	-7.3	i	i	KCNQ2 block conf=-32%*;KCNQ1 spec=i;CHO Tl ctr=i;KCNQ2 inh confirm=i
CC(=O)c1ccc(NC(=O)N2C[C@H]3C[C@@H](C2)c2cccc(=O)n2C3)cc1	i	0.91	.	.
CCOc1cc2c(cc1OCC)-n1cccc1C(c1ccccc1OC)NC2 (centres undefined)	i	.	.	.
CN(C)CCOC(=O)c1cn(Cc2ccccc2)c2ccccc12	i	.	52%*	i
Cn1cc(NC(=O)CCl)cn1	i	0.02	.	.
O=[N+]([O-])/C=C1/NCCN1Cc1ccc(Cl)nc1	i	0.02	.	.
CCc1ccc(CNCCc2c[nH]c3ccccc23)cc1	i	.	18%*	i
